About 83,000 compounds went through this panel and 20% of them were active in at least one assay; those are over-represented in the sample as a whole.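 Negative percent growth values reflect cell death: -40 means 40% of the cells present at the start died, and -100 means all died.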 Values without a mark were called inactive. Active and inactive are the calls of the source. The calls were made as follows: active = growth percent below 10; inactive = the rest.
What was measured:
Test in all cases: NCI-60 one-dose screen, 48 h (100 = growth as untreated, 0 = no growth, -100 = all killed)
Settings in all cases: 10 µM unless noted
HCT-15 colon = system: HCT-15 colon
HT29 colon = system: HT29 colon
SNB-75 CNS = system: SNB-75 CNS
SNB-19 CNS = system: SNB-19 CNS
U251 CNS = system: U251 CNS
PC-3 prostate = system: PC-3 prostate
SK-MEL-5 melanoma = system: SK-MEL-5 melanoma
UACC-62 melanoma = system: UACC-62 melanoma
LOX IMVI melanoma = system: LOX IMVI melanoma
SK-MEL-28 melanoma = system: SK-MEL-28 melanoma
SK-MEL-2 melanoma = system: SK-MEL-2 melanoma
EKVX NSCLC = system: EKVX NSCLC
SN12C renal = system: SN12C renal
UO-31 renal = system: UO-31 renal
TK-10 renal = system: TK-10 renal
ACHN renal = system: ACHN renal
CAKI-1 renal = system: CAKI-1 renal
A498 renal = system: A498 renal
CCRF-CEM leukemia = system: CCRF-CEM leukemia
MOLT-4 leukemia = system: MOLT-4 leukemia

| SMILES | growth (HCT-15 colon) | growth (HT29 colon) | growth (SNB-75 CNS) | growth (SNB-19 CNS) | growth (U251 CNS) | growth (PC-3 prostate) | growth (SK-MEL-5 melanoma) | growth (UACC-62 melanoma) | growth (LOX IMVI melanoma) | growth (SK-MEL-28 melanoma) | growth (SK-MEL-2 melanoma) | growth (EKVX NSCLC) | growth (SN12C renal) | growth (UO-31 renal) | growth (TK-10 renal) | growth (ACHN renal) | growth (CAKI-1 renal) | growth (A498 renal) | growth (CCRF-CEM leukemia) | growth (MOLT-4 leukemia) |
| --- | --- | --- | --- | --- | --- | --- | --- | --- | --- | --- | --- | --- | --- | --- | --- | --- | --- | --- | --- | --- |
| C=CCOc1cccc(/C=C2\SC(=S)N(C3CC(=O)N(c4ccc(Br)cc4)C3=O)C2=O)c1 (stereo not given) | 97.5% | 115% | 120% | 96.5% | 96.6% | 93.1% | 101% | 86.8% | 93.1% | 96.6% | 117% | 105% | 92.8% | 89.6% | 126% | 94.8% | 104% | 105% | 96.7% | 105% |
| N#Cc1cn(Cc2ccc(Cl)cc2Cl)c(C(=O)c2ccc(Br)cc2)c1N | 94.6% | 102% | 89.6% | 69.5% | 86.1% | 86.9% | 97.5% | 82.8% | 90.1% | 99% | 97.9% | 93.8% | 101% | 81.6% | 101% | 99% | 92.3% | 86.7% | 108% | 98.9% |
| CCOc1cccc(-c2nc3sccn3c2-c2ccnc(S(C)(=O)=O)n2)c1 | 76.8% | 99.6% | 98.4% | 91.8% | 103% | 96.9% | 99.3% | 89.6% | 78.6% | 90.5% | 108% | 101% | 98.4% | 97.1% | 119% | 87.6% | 86.3% | 73.3% | 99.6% | 101% |
| COc1ccc(NC(=O)CSc2nnc(-c3ccc4nc(-c5ccccc5)[nH]c4c3)o2)cc1 | 92.2% | 108% | 101% | 102% | 102% | 105% | 85.9% | 95% | 101% | 99.7% | 105% | 94% | 96% | 85.7% | 121% | 102% | 101% | 98% | 91.6% | 83.5% |
| O=C(CNc1nc(-c2cccc([N+](=O)[O-])c2)cs1)Nc1cccc([N+](=O)[O-])c1 | 3.96% (active) | -34.9% (active) | 52.9% | -12.3% (active) | -14.8% (active) | -37.8% (active) | -84.5% (active) | -62.6% (active) | -74.3% (active) | -24.3% (active) | 9.35% (active) | 52.9% | -4.54% (active) | -79.3% (active) | -13.6% (active) | -20.1% (active) | -10.3% (active) | -77.4% (active) | -0.65% (active) | 6.77% (active) |
| ClC(Cl)c1nc(-c2ccco2)n2nc(-c3ccccc3)cc2n1 | 12.8% | 0.803% (active) | 88.5% | 8.35% (active) | -0.0523% (active) | 1.66% (active) | 98.1% | 40.7% | 98.2% | 12.4% | 89.6% | 4.01% (active) | 66.5% | 35.3% | 20.3% | -23.9% (active) | -19.1% (active) | -7.32% (active) | 89.8% | 66.6% |
| C#Cc1nc(/C=C/C(=O)c2nccn2C)cs1 | -72.9% (active) | -38.2% (active) | -3.26% (active) | -79.2% (active) | -74.3% (active) | -78.9% (active) | -84.2% (active) | -84.3% (active) | -81.4% (active) | -31.9% (active) | 18.6% | -59.4% (active) | -47.2% (active) | -80.7% (active) | -18.8% (active) | -94% (active) | -55.7% (active) | -88.1% (active) | -21.6% (active) | -31.2% (active) |
| CCNC(=O)N1CCc2cc(OC)c(OCCc3ccc(OC)nc3)cc2C1c1ccc(OC)cc1C (stereo not given) | 14% | 5.66% (active) | 25.9% | 34.5% | 26.2% | 37.8% | 23.6% | 22.7% | 7.09% (active) | 43.9% | 30.1% | 61.8% | 44.8% | 40.3% | 59.9% | 32.2% | 33.7% | 14.1% | 39.3% | 25.8% |

Reference: PubChem BioAssay (NCI)
